According to PubChem BioAssay (Tox21):
Values without a mark were called inactive. Calls come from the whole dose curve.
% is set by controls: 0 for no effect and ±100 for the full control effect.

Assay: qHTS assay to identify small molecule agonists of the estrogen related receptor (ERR) signaling pathway from Tox21 library (AID 1224849); note: nearly all actives have a fitted effect of over 15% in size
Conditions: ERR reporter cell line, ONE-Glo luciferase, 18 h; at 92.4 µM (top of the series) unless noted
Text: National Center for Advancing Translational Sciences [NCATS]
NIH Chemical Genomics Center [NCGC]
U.S. Environmental Protection Agency [EPA]
National Institutes of Environmental Health Sciences [NIEHS]
National Toxicology Program [NTP]
Estrogen related receptors (ERRs), the first orphan nuclear receptors discovered, play an important role in the control of cellular energy metabolism. ERRs are required for high-energy production in response to the environmental challenges. ERR-alpha was also identified as an adverse marker for breast cancer progression; ERR-alpha-positive tumors have a poor prognosis. To screen and to identify environmental compounds that perturb the ERR signaling pathways could provide valuable information for potential therapeutic or preventive measures in the treatment of metabolic disease. For identifying ERR agonists, ERR cell line (provided by NTP) has been used to screen Tox21 10K library.
The ERR cells were dispensed at 2,000 cells/5 ul/well in 1536-well white plates using a Multidrop dispenser. After the assay plates were incubated at a 37 C/5% CO2 incubator for 6 hours, 23 nL of compounds dissolved in DMSO, positive and negative controls or DMSO only was transferred to the assay plate by a pin tool. The plates were incubated at 37 C for 18 hours. 4 ul/well of One-Glo reagent was added into the assay plates using a Flying Reagent Dispenser. After 30-minute incubation at room temperature, the luminescence intensity in the plates was measured using a ViewLux plate reader.
For `CN(C)C(=O)Nc1ccc(Oc2ccc(Cl)cc2)cc1`, the activity change, positive = activation was -44.7%. `Cc1oc(C)c(C(=O)Nc2ccccc2)c1C` gave an activity change, positive = activation of -47.2%. Work on `CC(=O)OCC(=O)[C@H]1CC[C@H]2[C@@H]3CCC4=CC(=O)CC[C@]4(C)[C@H]3CC[C@]12C` yielded an activity change, positive = activation of -35.1% [at 42.5 µM]. In the case of `CCCOC(=O)c1ccc(N)cc1`, the activity change, positive = activation is reported as -13.8% [at 42.5 µM]. `Nc1ccc(S(=O)(=O)O)c(N)c1` showed an activity change, positive = activation of 1.48%. Molecule `COc1ccc([C@@H]2Sc3ccccc3NC(=O)[C@@H]2O)cc1` has an activity change, positive = activation of -18.7% [at 42.5 µM]. Work on `NC(=O)Nc1ccc(Cl)cc1` yielded an activity change, positive = activation of 0.227%. With `CCOC(=O)c1ccccc1OC` the activity change, positive = activation was -0.575%. In the case of `C=CCCCCCCCCCCCCCCCC`, the activity change, positive = activation is reported as 3.59% [at 8.39 µM]. `Cc1ccc(/C=N/n2c(-c3ccccc3)csc2=S)cc1` gave an activity change, positive = activation of 4.75% [at 42.5 µM]. Work on `CCNC(=O)N1CCN(CCCC(c2ccc(F)cc2)c2ccc(F)cc2)CC1` yielded an activity change, positive = activation of -50.1% [at 42.5 µM]. `Cc1occc1C(=O)Nc1ccc(C(=O)N2CCC(F)(F)/C(=C\C(=O)N3CCC(N4CCCCC4)CC3)c3ccccc32)cc1` gave an activity change, positive = activation of -12.3% [at 42.5 µM]. In the case of `O=C(O)Cc1ccc(-c2ccccc2)cc1`, the activity change, positive = activation is reported as 1.1% [at 42.5 µM]. `CCCCC(CC)C(=O)OCCOCCOCCOCCOC(=O)C(CC)CCCC` (stereo not given) gave an activity change, positive = activation of -33%. `Cc1nc2ccccc2s1` gave an activity change, positive = activation of 1.14%. For `CO/N=C1\CN(c2nc3c(cc2F)c(=O)c(C(=O)O)cn3C2CC2)CC1CN` (stereo not given), the activity change, positive = activation was -26.9% [at 42.5 µM]. `CC(C)(C)CC(C)(C)c1ccc(OCCO)cc1` showed an activity change, positive = activation of -58.8%. For `CCCCCCCCSCCO`, the activity change, positive = activation was -3.95%. `COc1ccccc1N=Nc1c(S(=O)(=O)O)cc2cc(S(=O)(=O)O)cc(NC(C)=O)c2c1O` gave an activity change, positive = activation of -27.5%. With `Cc1cc(O)c2c(O)c3c(O)cccc3cc2c1` the activity change, positive = activation was -25.3% [at 42.5 µM]. For `CCCCC(CC)CNCC(CC)CCCC` (stereo not given), the activity change, positive = activation was 4.2%. `CCCc1c(OCCCOc2ccc(OCC(=O)O)cc2)ccc(C(C)=O)c1O` showed an activity change, positive = activation of -8.13%. `O=C(N[C@@H](c1ccccc1)[C@@H]1CCCCN1)c1cccc(C(F)(F)F)c1Cl` showed an activity change, positive = activation of -38.1%. `OC(CCCN1CCCCC1)(c1ccccc1)c1ccccc1` gave an activity change, positive = activation of 2.99% [at 42.5 µM]. With `CN1Cc2cc(C(=O)N3CCC(C4CCNCC4)CC3)ccc2N[C@@H](CC(=O)O)C1=O` the activity change, positive = activation was 7.88% [at 42.5 µM]. `COc1cc2[nH]c(=O)[nH]c(=O)c2cc1OC` showed an activity change, positive = activation of 2.16% [at 42.5 µM]. For `CCOC(=O)C(C)Oc1ccc(Oc2nc3ccc(Cl)cc3o2)cc1` (stereo not given), the activity change, positive = activation was -11.6%. `CC1(C)O[C@@H]2C[C@H]3[C@@H]4CCC5=CC(=O)C=C[C@]5(C)[C@H]4[C@@H](O)C[C@]3(C)[C@]2(C(=O)CO)O1` showed an activity change, positive = activation of -2.7% [at 42.5 µM]. Work on `COc1cc2c(cc1OC)-c1cc(=Nc3c(C)cc(C)cc3C)n(C)c(=O)n1CC2` yielded an activity change, positive = activation of -48.8% [at 42.5 µM]. In the case of `COCCOC`, the activity change, positive = activation is reported as -69.9%. With `Cc1cc(S(=O)(=O)O)ccc1N=Nc1c(O)ccc2ccccc12` the activity change, positive = activation was -1.94%. In the case of `CCOC(=O)[C@@H](C)Oc1ccc(Oc2nc3ccc(Cl)cc3o2)cc1`, the activity change, positive = activation is reported as -39.1%. `CC1CC(O)CC(C)(C)C1` (stereo not given) gave an activity change, positive = activation of -6.05%. `CCC(=O)Oc1ccc(/C(CC)=C(\CC)c2ccc(OC(=O)CC)cc2)cc1` gave an activity change, positive = activation of -47.8%. Work on `Cc1nccn1-c1ccc(Sc2cccc(C3(C(N)=O)CCOCC3)c2)cc1` yielded an activity change, positive = activation of -58%. `O=S(=O)(c1ccccc1)c1ccc(Cl)cc1` gave an activity change, positive = activation of -31.4%. In the case of `CC(C)CCCC(=O)O`, the activity change, positive = activation is reported as 0.997%. `CC(C)(O)c1ccccc1CC[C@@H](SCC1(CC(=O)O)CC1)c1cccc(/C=C/c2ccc3ccc(Cl)cc3n2)c1` showed an activity change, positive = activation of 1.93% [at 42.5 µM]. Work on `CC(=O)[C@H]1CC[C@H]2[C@@H]3C[C@H](C)C4=CC(=O)CC[C@]4(C)[C@H]3[C@@H](O)C[C@]12C` yielded an activity change, positive = activation of -35.5% [at 42.5 µM]. In the case of `NC(=O)Nc1ccc(Cl)c(Cl)c1`, the activity change, positive = activation is reported as 4.97%.
